# Eya2 phos inh – qHTS Assay for Inhibitors of the Phosphatase Activity of Eya2 | recombinant Eya2, OMFP fluorescence dephosphorylation (OMFP is methylfluorescein phosphate) | Potency, µM (doses to about 76.9 µM), inactives show at the top dose activity, negative = inhibition, hits mostly inhibitors | 330,000 tested, 0.006% active | AID 488837, 2010; note: % is set by controls: 0 for no effect and ±100 for the full control effect
#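 Eya2 protein (added as 0.2 uM solution) was preincubated with compound for 10 min at ambient temperature in 50 mM HEPES pH 7.5, 50 mM NaCl, 5 uM MgCl2, 0.05% BSA, 1 mM DTT. OMFP (added at 50 uM) then reacted 10 min; fluorescence read at 485/525 nm.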
# USP2a inh – qHTS Assay for Inhibitors of Ubiquitin-specific Protease USP2a Using CHOP2 as the Reporter. USP2 core, Ub-CHOP2 coupled fluorogenic reporter, 485/531. Potency, µM (titrated, usually from 38.3 µM), for the others: top-dose activity change, negative = inhibition, most hits filed as inhibitors. 330,000 tested, 0.01% active. AID 463254, 2010;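 note: plate controls were DMSO wells for no effect and full inhibition by NEM control for full effect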
#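 Deubiquitinase activity read as fluorescence (485/531 nm) after Ub-CHOP2 cleavage activates the enterokinase reporter on its substrate; USP2 core 10nM, Ub-CHOP2 and substrate 25nM each, 30min compound preincubation then 60min RT; data normalized to NEM, curves fitted.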
# ALOX12 inh – Primary qHTS assay for inhibitors of human arachidonate 12S-lipoxygenase (ALOX12): Round 2 | Polyunsaturated fatty acid lipoxygenase ALOX12 (Homo sapiens), P18054 | Potency, µM (titrated, usually from 108 µM), for the others: at the highest dose activity change, negative = inhibition, actives largely listed as inhibitors | purified 12hLO, xylenol orange hydroperoxide absorbance | AID 1671190, 2021 | 580,000 tested, 1.1% active; note: % is set by controls: 0 for no effect and ±100 for the full control effect
#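 Purified human 12hLO at 150 nM in 25 mM Hepes, 0.01% Triton X-100, pH 7.0, preincubated 15 min at room temperature with compound. Reaction started with 40 uM arachidonic acid, 30 min at room temperature. Hydroperoxide measured by Fe-xylenol orange, 573/405 nm absorbance ratio.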
# TSG101-PTAP inh – qHTS Assay for Iinhibitors of HIV-1 Budding by Blocking the Interaction of PTAP/TSG101; Fluorescence polarization, FITC-PTAP peptide / Tsg101 binding; Potency, µM (doses to about 115 µM), for the others: top-dose activity change, negative = inhibition, most hits filed as inhibitors; 340,000 tested, under 10 active; active = well fitted inhibition curve with a large enough effect in the main read-out, with a control signal flat, not every such curve was filed as active; inconclusive = small, poorly fitted or top-dose-only effect, or effect the other way, or a change in a side signal; inactive = no such curve, though single readings can be large or run the other way; note: % of control where 0% means no effect
# Target sequence (Q99816 whole entry, looked up): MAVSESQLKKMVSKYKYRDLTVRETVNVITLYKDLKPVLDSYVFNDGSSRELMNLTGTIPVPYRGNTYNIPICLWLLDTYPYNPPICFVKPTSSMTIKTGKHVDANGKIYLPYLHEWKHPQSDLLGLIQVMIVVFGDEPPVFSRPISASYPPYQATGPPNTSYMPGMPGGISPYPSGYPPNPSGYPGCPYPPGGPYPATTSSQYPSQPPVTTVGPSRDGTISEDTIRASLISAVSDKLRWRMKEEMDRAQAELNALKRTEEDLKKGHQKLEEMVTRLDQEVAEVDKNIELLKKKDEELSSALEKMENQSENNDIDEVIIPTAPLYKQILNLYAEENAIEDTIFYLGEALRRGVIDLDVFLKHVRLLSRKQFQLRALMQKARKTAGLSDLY
#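 Compounds were pin-transferred onto Tsg101 binding domain (10 uM final) in HEPES pH 7.5 buffer, then FITC-PTAP peptide was added at 50 nM final. After 20 min at RT, polarization reported peptide displacement across a qHTS concentration series.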
# * hit, by the source's call; ? = inconclusive; . = no result given; ! = a repeat was not active; [ ] = another dose, or the depositor's remark. Rows were chosen to be rich in hits. Some 1.1% of all compounds tested hit in one or more screens of this group. Unless noted, calls come from the whole dose curve; as a rule, active = well fitted curve in the direction sought with a large enough effect; inconclusive = small, poorly fitted or top-dose-only effect, or another doubt; inactive = no such curve, though single readings can be large; an effect the other way counts as inactive or inconclusive. Potency is the fitted concentration of half-maximal effect.
SMILES,Eya2 phos inh,USP2a inh,ALOX12 inh,TSG101-PTAP inh
O=C(Nc1ccc2c(c1)OCO2)c1ccccn1,-4%,-1%,5.6µM*,0%
CCOc1cc(C2CC(=O)N3CN(c4ccccc4)CSC3=C2C#N)cc(Br)c1O (stereo unspecified),.,.,1.8µM*,.
Cc1cccc(N2CCN(CC(=O)Nc3nccs3)CC2)c1C,7%,-4%,?,-5%
CCC(C)Sc1cc(-c2nc3ccc(Cl)cn3c2NC2CCCCC2)ccc1OC (stereo unspecified),1%,0%,40µM*!,5%
CN(C)Cc1ccc(-c2cc(-c3ccncc3)c3cncn3c2)cc1,.,.,3%[176 µM],.
COc1ccc(C(=O)NC(=S)Nc2ccccc2N2CCCCC2)cc1[N+](=O)[O-],0%,0%,40µM*,2%
CCCCC1=CC2=CC(=O)C(C)(OC(=O)C3CCCC3)C(=O)C2=CO1 (stereo unspecified),-18%,1%,16µM*,-2%
Cc1ccc2nc(C3CCN(Cc4ccc(C#N)cc4)CC3)[nH]c(=O)c2c1,.,.,-12%,.
CC(C)C(=O)Nc1cccc(NC(=S)NC(=O)c2cccs2)c1,-13%,1%,4%,2%
O=c1cc(-c2ccc(O)c(O)c2)oc2c1ccc1ccccc12,-9%,3%,0.35µM*,9%
Cc1ccc(NC(=O)C2=C(c3ccccc3)NC(=S)NC2c2ccc(Br)cc2)cc1 (stereo unspecified),.,.,32µM*,.
CC(NC(=O)c1ccc2c(c1)NC(=O)CCS2)c1ccncc1 (stereo unspecified),.,.,8.9µM*,.
CN(C)S(=O)(=O)c1cccc(NC(=S)N/N=C/c2cccc(O)c2)c1,?,1%,-8%,1%
Fc1ccc(Nc2ncc(-c3cccnc3)c3c2OCC3)cc1,.,.,5%[176 µM],.
COc1ccc(CN2CC3(C2)C(=O)Nc2ccccc23)cc1,.,.,7%[12.5 µM],.
CCCCNC(=O)CN1CCN(c2nc(C(F)(F)F)nc3ccccc23)CC1,.,.,15%,.
COc1ccc(-c2noc([C@@H]3C[C@H](NCc4cccc(C#N)c4)CN3C)n2)cc1,.,.,114%[176 µM],.
COc1ccc(C)cc1S(=O)(=O)Nc1cccc(-c2ccc(N3CCCCCC3)nn2)c1,2%,0%,8%,-7%
COc1ccc(-c2ccc3c(c2)[C@@H]2C[C@H](N(C)C(=O)C(C)(C)C)[C@H]([C@H](C)O)C(=O)N2CC3)cc1,.,.,11µM*,-2%
CCOc1ccc(C2/C(=C(/O)c3ccc(OC)cc3)C(=O)C(=O)N2c2cc(C)on2)cc1OC (stereo unspecified),-5%,-1%,?,-11%
CC/C(=N\NC(=S)Nc1cc(C)ccc1C)c1ccc(OC(F)F)cc1,5%,0%,32µM*,-6%
COC(=O)c1ccc(COC(=O)c2cc3c(s2)CCCCC3)o1,.,.,-27%,.
O=S1(=O)CC(N2CCN(Cc3ccccc3F)CC2)CN1Cc1cn(Cc2ccc(C(F)(F)F)cc2)nn1 (stereo unspecified),.,.,40µM*,.
O=[N+]([O-])c1ccccc1C=NNc1ccccc1,.,.,20µM*,-6%
Cc1ccc(-c2[nH]c(=S)[nH]c(=O)c2C#N)cc1,-4%,0%,16µM*,-8%
SMILES,Eya2 phos inh,USP2a inh,ALOX12 inh,TSG101-PTAP inh
O=C1C=C(c2ccccc2)C[C@H](c2cccs2)[C@H]1n1nnc([N+](=O)[O-])n1,-19%,-6%,50µM*,0%
O=C(Nc1ccc(-n2cccc2)cc1)C1=COC2=NC(=O)N(Cc3ccccc3)CCN12,.,.,3%,.
CCOC(=O)c1cccn1C1C(=O)N(Cc2ccc(C(F)(F)F)cc2)c2ccccc21 (stereo unspecified),.,.,-11%,.
CCOc1ccc2c(n1)CCN(C(=O)Nc1ccc(C)c(C)c1)C2,.,.,-2%,.
CN(C)C1(CN=Cc2cc(Cl)cc([N+](=O)[O-])c2O)CCCCC1,-6%,-1%,18µM*,-11%
CC(C)C(=O)Nc1cccc(NC(=S)NC(=O)c2ccc3c(c2)OCO3)c1,-3%,1%,3.5µM*,2%
O=C(NCc1ccc2c(c1)OCO2)c1ccccc1,5%,3%,-17%,1%
Cc1cccc(N/N=C/c2ccc(F)c(F)c2)c1,.,.,5.6µM*,.

# From PubChem BioAssay
